Test system: Vero E6 infected with SARS-CoV-2
Test: inhibition of SARS-CoV-2 cytopathic effect; higher = more antiviral protection, active = above 15
Conditions: 48 h

Measured: inhibition of SARS-CoV-2 cytopathic effect

C[C@]12CC[C@H](O)C[C@H]1CC[C@@H]1[C@@H]2CC[C@]2(C)[C@@](O)(c3ccoc3)CC[C@]12O [rostafuroxine]
inactive: 1 nM 3.43% | 8.33 nM -0.48% | 100 nM 1.69% | 833.33 nM -1.79% | 10000 nM -1.77%

Cc1c(C)c2c(c(C)c1O)CCC(C)(COc1ccc(CC3SC(=O)NC3=O)cc1)O2 (stereo not given) [troglitazone]
inactive: 1 nM 1.07% | 8.33 nM 1.5% | 100 nM 1.01% | 833.33 nM 2.48% | 10000 nM 5.84%

CCOC(=O)c1ncn2c1CN(C)C(=O)c1cc(N=[N+]=[N-])ccc1-2
inactive: 1 nM 3.15% | 8.33 nM 7.03% | 100 nM 2.59% | 833.33 nM -0.14% | 10000 nM -2.15%

CN(C)C(=O)CCSC(SCCC(=O)O)c1cccc(/C=C/c2ccc3ccc(Cl)cc3n2)c1 (stereo not given)
inactive: 1 nM -1.06% | 8.33 nM -1.39% | 100 nM 3.57% | 833.33 nM 1.55% | 10000 nM 5.11%

OC(c1ccccc1)C1CCN(CCc2ccccc2)CC1 (stereo not given)
inactive: 1 nM -0.21% | 8.33 nM 1.17% | 100 nM -0.64% | 833.33 nM -0.54% | 10000 nM 0.25%

COc1ccc2cc([C@H](C)C(=O)O)ccc2c1 [naproxen]
inactive: 1 nM 3.38% | 8.33 nM 3.96% | 100 nM 1.16% | 833.33 nM -1.2% | 10000 nM 0.68%

Cc1ccccc1C(OCCN(C)C)c1ccccc1 (stereo not given) [orphenadrine]
inactive: 1 nM 0.59% | 8.33 nM 0.5% | 100 nM -0.66% | 833.33 nM 1.65% | 10000 nM -0.73%

CC(C)(C)C(=O)CN1C(=O)[C@H](NC(=O)Nc2cccc(C(=O)O)c2)CN(C2CCCCC2)c2ccccc21 [nastorazepide]
inactive: 1 nM -1.25% | 8.33 nM -0.99% | 100 nM 0.77% | 833.33 nM 0.71% | 10000 nM -1.1%

CNc1nc(C)nc(N[C@H]2CCC[C@@H](C(=O)NCc3ccc(C#N)cc3C(F)(F)F)C2)n1
inactive: 1 nM 1.51% | 8.33 nM -1.43% | 100 nM -0.92% | 833.33 nM -0.12% | 10000 nM -2.39%

CC(C)(OCc1nn(Cc2ccccc2)c2ccccc12)C(=O)O [bindarit]
inactive: 1 nM -0.08% | 8.33 nM -0.77% | 100 nM 0.47% | 833.33 nM -2.78% | 10000 nM -0.8%

CCC(CC)C(c1ccc(Nc2nc3ccccc3s2)cc1)n1cncn1 (stereo not given) [talarozole]
inactive: 1 nM 3.05% | 8.33 nM 0.68% | 100 nM 0.42% | 833.33 nM 1.31% | 10000 nM 4.15%

CCOC(=O)c1ccc(N(C)c2csc(-c3ccccc3)n2)cc1 [neuropathiazol]
inactive: 1 nM -0.18% | 8.33 nM 1.78% | 100 nM 0.85% | 833.33 nM 2.12% | 10000 nM 2.67%

Nc1nnc(-c2cccc(Cl)c2Cl)c(N)n1 [lamotrigine]
inactive: 1 nM -2.3% | 8.33 nM -2.08% | 100 nM -1.73% | 833.33 nM -0.07% | 10000 nM 0.08%

CC(C)CN(C[C@@H](O)[C@H](Cc1ccccc1)NC(=O)O[C@H]1CCOC1)S(=O)(=O)c1ccc(N)cc1 [amprenavir]
inactive: 1 nM -0.22% | 8.33 nM 1.43% | 100 nM -0.29% | 833.33 nM -1.76% | 10000 nM -0.72%

O=C(Nc1ccc(S(=O)(=O)C(F)(F)F)cc1)C1=CCN(c2ncccc2C(F)(F)F)CC1
inactive: 1 nM 0.25% | 8.33 nM -1.04% | 100 nM -1.04% | 833.33 nM -0.34% | 10000 nM -2.58%

CC(C)(C)c1ccc(O)cc1 [4-tert-butylphenol]
inactive: 1 nM -0.71% | 8.33 nM 1.9% | 100 nM -1.66% | 833.33 nM 2.45% | 10000 nM 2.59%

CC1(C)S[C@@H]2[C@H](N3C(=O)[C@@H](c4ccccc4)NC3(C)C)C(=O)N2[C@H]1C(=O)O [hetacillin]
inactive: 1 nM -0.32% | 8.33 nM 0.69% | 100 nM 0.82% | 833.33 nM 2.11% | 10000 nM 2.77%

CNC(=O)c1ccccc1Sc1ccc2c(/C=C/c3ccccn3)n[nH]c2c1 [axitinib]
inactive: 1 nM -0.21% | 8.33 nM -0.79% | 100 nM 0.55% | 833.33 nM 2.32% | 10000 nM 0.23%

CNC(=O)ON(C(C)=O)C(=O)NC [caracemide]
inactive: 1 nM -4.06% | 8.33 nM -3.46% | 100 nM 0.29% | 833.33 nM -1.19% | 10000 nM 8.36%

O=Nc1c(-c2c(O)[nH]c3cc(Br)ccc23)[nH]c2ccccc12 [GSK-3-inhibitor-IX]
inactive: 1 nM -0.14% | 8.33 nM 0.68% | 100 nM 1.64% | 833.33 nM 13.8% | 10000 nM -4.11%

Cc1cc(Nc2cc(C)c(C#N)c(N[C@@H](C)CCCC(C)(C)O)n2)n[nH]1
inactive: 1 nM -1.85% | 8.33 nM -0.28% | 100 nM -1.25% | 833.33 nM -6.81% | 10000 nM -8.95%

CN[C@@H](C)[C@H]1[C@H](O)C[C@@]2(C)[C@@H]3CC[C@H]4C(C)(C)[C@@H](NC)CC[C@@]45C[C@@]35CC[C@]12C [cyclovirobuxin-D]
inactive: 1 nM -0.38% | 8.33 nM 2.73% | 100 nM 3.9% | 833.33 nM 2.48% | 10000 nM -7.38%

CS(=O)(=O)Nc1ccc2oc3c(OC(F)F)ccc(C(=O)Nc4c(Cl)cncc4Cl)c3c2c1 [oglemilast]
inactive: 1 nM -1% | 8.33 nM 0.83% | 100 nM 1.63% | 833.33 nM 0.94% | 10000 nM 1.89%

COc1cccc(C2(O)CCCCC2CN(C)C)c1 (stereo not given)
inactive: 1 nM 3.29% | 8.33 nM 6.35% | 100 nM 2.41% | 833.33 nM -2.01% | 10000 nM -5.31%

Cc1cccc(/C=N/Nc2cc(N3CCOCC3)nc(OCCc3ccccn3)n2)c1
active: 100 nM 26.8% | 833.33 nM 20.4% | 10000 nM 19.1%
inactive: 1 nM 0.81% | 8.33 nM 1.56%

CCOCc1nc2c(N)nc3ccccc3c2n1CC(C)(C)O [resiquimod]
inactive: 1 nM 2.06% | 8.33 nM 3.82% | 100 nM 1.55% | 833.33 nM 1.03% | 10000 nM -1.23%

C(=C\c1ccccc1)/CN1CCN(CCOC(c2ccccc2)c2ccccc2)CC1
inactive: 1 nM -2.82% | 8.33 nM 0.59% | 100 nM -0.97% | 833.33 nM 0.92% | 10000 nM 4.63%

OCCN(CCO)c1nc(N2CCCCC2)c2nc(N(CCO)CCO)nc(N3CCCCC3)c2n1 [dipyridamole]
inactive: 1 nM -0.67% | 8.33 nM 1.83% | 100 nM 0.53% | 833.33 nM 0.2% | 10000 nM 4.52%

O=C(O)CCN(O)C(=O)CCCCCCCCC1CC1
inactive: 1 nM 2.3% | 8.33 nM -1.05% | 100 nM 1.09% | 833.33 nM 4.48% | 10000 nM 5.29%

Cc1c(I)c(=O)n(-c2ccccc2)n1C [iodoantipyrine]
inactive: 1 nM -0.48% | 8.33 nM -2.57% | 100 nM -0.75% | 833.33 nM -0.95% | 10000 nM 1.55%

Cn1c(=O)c2c(ncn2CCOC(=O)C(C)(C)Oc2ccc(Cl)cc2)n(C)c1=O [etofylline-clofibrate]
inactive: 1 nM 4.94% | 8.33 nM 3.79% | 100 nM 1.68% | 833.33 nM 2.56% | 10000 nM -0.53%

NC(=O)OCCCc1ccccc1 [phenprobamate]
inactive: 1 nM 0.89% | 8.33 nM 0.93% | 100 nM -0.42% | 833.33 nM -2.45% | 10000 nM -2.7%

COC(=O)[C@@]12OC[C@]34[C@H]([C@@H](O)[C@@H]1O)[C@@]1(C)CC(=O)C(O)=C(C)[C@@H]1C[C@H]3OC(=O)[C@H](OC(=O)/C=C(\C)C(C)C)[C@@H]24 [bruceantin]
inactive: 1 nM 1.48% | 8.33 nM 1.92% | 833.33 nM 4.61% | 10000 nM -16.1%
active: 100 nM 26.8%

O=C(O)c1ccc(N2C(=O)/C(=C/c3ccc(-c4ccc([N+](=O)[O-])cc4)o3)C=C2c2ccccc2)cc1
inactive: 1 nM -2.98% | 8.33 nM -0.14% | 100 nM 1.72% | 833.33 nM -6.51% | 10000 nM -0.18%

CCOC(=O)Nc1ccc2c(c1)N(C(=O)CN(CC)CC)c1ccccc1CC2
inactive: 1 nM -0.45% | 8.33 nM 0.56% | 100 nM 1.77% | 833.33 nM 0.29% | 10000 nM 0.79%

CO[C@@]1(NC(=O)CSC[C@@H](N)C(=O)O)C(=O)N2C(C(=O)O)=C(CSc3nnnn3C)CS[C@@H]21 [cefminox]
inactive: 1 nM -0.91% | 8.33 nM 0.78% | 100 nM -1.2% | 833.33 nM -1.63% | 10000 nM 1.75%

COc1ccc2[nH]cc(CCNC(C)=O)c2c1 [melatonin]
inactive: 1 nM 2.18% | 8.33 nM 0.84% | 100 nM 2.24% | 833.33 nM 2.42% | 10000 nM -2.74%

CCN(CC)CCOc1ccc(C(O)(Cc2ccc(Cl)cc2)c2ccc(C)cc2)cc1 (stereo not given) [Triparanol]
active: 10000 nM 51.4%
inactive: 1 nM -0.73% | 8.33 nM 1.69% | 100 nM -1.43% | 833.33 nM -2.54%

Cc1cnc(C(=O)O)c[n+]1[O-] [acipimox]
inactive: 1 nM -1.88% | 8.33 nM -0.46% | 100 nM -1.4% | 833.33 nM -2.17% | 10000 nM -1.06%
